Bioassay records: PubChem BioAssay, several laboratories
This is a sample that favours compounds with a hit; in the whole collection about 3.8% have one here.
697 NFkB inh: lowers PMA/ionomycin-induced NF-kB signal in 697 B cells | AID 435022 | inhibition, % at 4 µM | 697 B-cell NF-kB luciferase reporter, 16 h | 330,000 compounds, 0.33% hits; in the data active means inhibition above about 35%
Jurkat NFkB inh: lowers PMA/ionomycin-induced NF-kB signal in Jurkat cells; 330,000 compounds, 0.53% hits; inhibition, % at 4 µM; PMA/ionomycin-induced NF-kB luciferase reporter, luminescence; AID 435003; in the data active means inhibition above about 50%
NTR1 ag: activates human neurotensin receptor 1; P30989; NTR1-U2OS beta-arrestin-GFP spot imaging, agonist mode; activation, % at 20 µM; 330,000 compounds, 0.17% hits; AID 493036;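 active means activation at or above 40% of the spot to cytoplasm intensity ratio, with at least 20 cells analyzed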
Target sequence (P30989 whole entry, looked up): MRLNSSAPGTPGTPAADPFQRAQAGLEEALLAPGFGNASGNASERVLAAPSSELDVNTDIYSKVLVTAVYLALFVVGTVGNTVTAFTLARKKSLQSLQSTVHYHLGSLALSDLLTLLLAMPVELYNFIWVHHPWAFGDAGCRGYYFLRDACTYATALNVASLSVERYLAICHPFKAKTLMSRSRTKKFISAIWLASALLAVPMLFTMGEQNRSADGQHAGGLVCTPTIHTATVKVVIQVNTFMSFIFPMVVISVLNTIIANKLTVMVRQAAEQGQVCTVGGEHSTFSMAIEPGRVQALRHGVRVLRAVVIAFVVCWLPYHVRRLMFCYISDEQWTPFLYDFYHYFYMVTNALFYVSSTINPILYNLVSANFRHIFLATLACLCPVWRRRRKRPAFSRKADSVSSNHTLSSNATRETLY
Mdm2-MdmX inh: inhibitors of human Mdm2/MdmX interaction | SaOS-2 split-luciferase Mdm2/MdmX complementation, luminescence | 330,000 compounds, 3% hits | inhibition, % at 8 µM;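 active means inhibition of at least 50% at 8 µM in the primary screen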
Beta cell apopt: beta cell apoptosis inhibition. INS-1E cytokine-induced death, ATP luminescence, 48 h; percent of positive-control rescue, neutral wells zero. protection from apoptosis, % (test concentration not listed). 300,000 compounds, 0.8% hits. AID 435005;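 active means Every replicate reaches about 75%, or at least half do and their mean reaches it too, limit read from the data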;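 further: higher means more ATP so stronger rescue from cytokine killing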
Bfl-1 A1 inh: inhibitors of the anti-apoptotic protein A1, read as caspase activation; 330,000 compounds, 0.066% hits; MEF A1-2A-BIM cells, Caspase-Glo 3/7 luminescence, 3 h; percent of clofoctol response, vehicle zero; caspase activation, % (no concentration beside the values); AID 2462;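 active means over half of replicate activation scores above 10%, or exactly half above 10 with the replicate mean above 10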
697 NFkB conf: inhibitors of the PMA/ionomycin-induced NF-kB reporter in 697 B cells, retest. shares compounds with 697 NFkB inh. 697 B-cell NF-kB luciferase, 16 h. inhibition, % at 4 µM. 2,000 compounds, 35% hits. AID 449746; in the data active means inhibition mostly above about 28%, no sharp cut-off; inactive means mostly below about 22%
Large screens that a line does not name were inactive (follow-up assays come after a bar, where shown).

Cc1c(NC(=O)/C=C/c2cn(-c3ccccc3)nc2-c2ccccc2)c(=O)n(-c2ccccc2)n1C	697 NFkB inh 35.5 | 697 NFkB conf 28.4
CCCn1c2ccccc2c2cnn(CC(=O)NCCCN3C(C)CCCC3C)c(=O)c21 (stereo not given)	none
O=C(NCc1cccnc1)c1cccn2c(=O)c3sccc3nc12	697 NFkB inh 37.9 | 697 NFkB conf inactive
CC1CCN(C(=O)c2cc3nc(-c4ccccc4)cc(-c4ccccc4)n3n2)CC1	697 NFkB inh 35.1 | 697 NFkB conf inactive
COc1ccc(-c2nc(CSCC(=O)NCc3ccco3)c(C)o2)cc1	697 NFkB inh 37.8 | 697 NFkB conf 43.2
Cc1ccc(NC(=O)COC(=O)c2ccc(CN3CCCC3=O)cc2)c(Cl)c1	none
Cc1ncc(S(=O)(=O)c2ccc(Cl)cc2)c(-c2ccccc2)n1	697 NFkB inh 40 | 697 NFkB conf inactive
CC(=C\c1ccccc1)/C=C1/SC(=O)N(CCCC(=O)Nc2ccc(C(=O)O)cc2)C1=O	697 NFkB inh 75 | 697 NFkB conf 70
Cc1cc(-c2csc(NC(=O)c3cc4ccccc4o3)n2)c(C)n1C	none
COCc1cc(CN2CCCC(C(=O)Nc3ccc(-c4ccco4)cc3)C2)ccc1OC (stereo not given)	none
Cc1nc2ccccc2c2oc(C(=O)N3CCN(C(=O)c4ccco4)CC3)cc12	none
O=C1CCC(=O)N1CCC(c1ccc(F)cc1)c1ccco1 (stereo not given)	none (no result: Beta cell apopt)
C#CCN(Cc1ccccc1)S(=O)(=O)C=C	697 NFkB inh 36 | 697 NFkB conf 30
CC1C(=O)N2CCCc3cc(NC(=O)c4ccccc4Br)cc1c32 (stereo not given)	697 NFkB inh 40.9 | 697 NFkB conf inactive
Cc1nn(C)c(C)c1CN(C)S(=O)(=O)c1ccc2ccccc2c1	697 NFkB inh 81.9, Beta cell apopt 108.8 | 697 NFkB conf 72.3
CCc1ccc(-c2nnn(CCC(=O)OC)n2)cc1	697 NFkB inh 52 (no result: Beta cell apopt) | 697 NFkB conf 64
C#CCN1C=C(C(=O)OCC)C(C)NS1(=O)=O (stereo not given)	none (no result: Jurkat NFkB inh, Beta cell apopt, Bfl-1 A1 inh)
CCn1cc(CN2CCCC(C(=O)Nc3cccc(-c4cc5ccccc5[nH]4)c3)C2)c(C)n1 (stereo not given)	none
COc1ccc(C(=O)N/N=C/c2ccc(OC)c(CN3CCCc4ccccc43)c2)cc1	697 NFkB inh 44 | 697 NFkB conf 29
Oc1ccccc1Nc1nc(NCc2ccco2)c2ccccc2n1	none
CC(=O)Nc1sc(NC(=O)c2ccc(C)cc2)nc1-c1cccs1	697 NFkB inh 35.9 | 697 NFkB conf inactive
COCCN(C(=O)COC(=O)c1c(NC(C)=O)sc(C)c1C)c1c(N)n(Cc2ccccc2)c(=O)[nH]c1=O	none
CC(C)(C)c1ccc(-c2noc(CCC(=O)NCc3ccco3)n2)cc1	697 NFkB inh 96.0 | 697 NFkB conf 93.6
CC(=O)Nc1cccc(NC(=O)CCNC(=O)c2ccc(Cl)cc2)c1	none
Cc1ccccc1Nc1nc(Cl)c(C=O)s1	697 NFkB inh 35 | 697 NFkB conf 40
COc1cc(OC)c(C2=NOC(C(=O)NCc3cccnc3)C2)cc1Cl (stereo not given)	none (no result: Beta cell apopt)
CCN(CC)C(=O)CCCc1c[nH]c2ccccc12	none
Nc1nn(-c2ccccc2)c(N)c1N=Nc1ccc2c(c1)OCO2	none | 697 NFkB conf inactive
O=C1c2ccccc2C(=O)N1CSc1ncccn1	697 NFkB inh 36 | 697 NFkB conf inactive
COc1cccc(OC)c1C1=CC(=O)C[C@H](c2ccc3c(c2)OCO3)C1	none
CCCCCN(C(=O)CCC(=O)OCc1cccc(Br)c1)c1c(N)n(CCCC)c(=O)[nH]c1=O	697 NFkB inh 35 | 697 NFkB conf inactive
COc1ccc(-c2onc3ccc(C(=O)/C=C/N(C)C)cc23)cc1	none
Cc1ccc(NC(=O)c2ccc3c(c2)OCCO3)cc1	none | 697 NFkB conf inactive
CCOc1cccc(-c2c(C(=O)N/N=C/c3ccc(C)o3)nnn2-c2nonc2N)c1	none (no result: Beta cell apopt)
Cn1nc(-c2ccc(C(=O)Nc3ccc(F)cc3)cc2)c2ccccc2c1=O	none (no result: Beta cell apopt)
